Test results: PubChem BioAssay AID743449 (Broad Institute, 2014)
Out of some 9,900 compounds screened, about 90 (0.9%) were called active. Inconclusive results (about 2%) are left out. For the sample, actives were picked, then their nearest neighbours and some compounds at random. Values without a mark were called inactive.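 The calls were made as follows: active = mean normalized replicate activity at least 50 and at least half of replicates each reaching 50; inconclusive = only one of the two criteria met; inactive = neither criterion met.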

Assay: YAP1 pathway inhibitors via CTGF transcript, primary screen, DLD1 colon cancer cells, RT-qPCR, single point (AID 743449);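 also: 0% = neutral control wells and 100% = dasatinib control wells; higher means stronger suppression of CTGF expression like dasatinib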
Settings: DLD1 CTGF mRNA qPCR, 24 h; at 12.5 µM; hits give high values
`COc1cccc(-c2ccc([C@@H]3[C@@H](CO)N4CCCCN(C(=O)Cc5ccncc5)C[C@@H]34)cc2)c1` showed an inhibition of 32.9%. With `O=C(Cc1ccncc1)N1CCCCN2[C@H](C1)[C@H](c1ccc(C#Cc3ccccc3F)cc1)[C@@H]2CO` the inhibition was 104% (active). In the case of `COc1cccc(-c2ccc([C@H]3[C@@H](CO)N4CCCCN(C(=O)Cc5ccncc5)C[C@@H]34)cc2)c1`, the inhibition is reported as 18.9%. In the case of `COc1cccc(-c2ccc([C@H]3[C@H]4CN(C(=O)Cc5ccncc5)CCCCN4[C@H]3CO)cc2)c1`, the inhibition is reported as 76.7% (active). Work on `O=C(Cc1ccncc1)N1CCCCN2[C@@H](CO)[C@H](c3ccc(C#Cc4ccccc4F)cc3)[C@@H]2C1` yielded an inhibition of 22.3%. Molecule `C/C=C/c1ccc([C@H]2[C@H](CO)N3CCCCN(C(=O)Cc4cccnc4)C[C@@H]23)cc1` has an inhibition of 13.9%. `C[C@@H]1CN([C@@H](C)CO)C(=O)CCCn2nncc2CO[C@H]1CN(C)C(=O)Oc1cccc2ccccc12` gave an inhibition of -0.0735%. For `C/C=C/c1ccc([C@H]2[C@@H](CO)N3CCCCN(C(=O)Cc4cccnc4)C[C@@H]23)cc1`, the inhibition was -13.7%. `O=C(Cc1ccncc1)N1CCCCN2[C@H](C1)[C@@H](c1ccc(C#Cc3ccccc3F)cc1)[C@@H]2CO` gave an inhibition of 12.4%. For `O=C(Cc1ccncc1)N1CCCCN2[C@H](CO)[C@@H](c3ccc(C#Cc4ccccc4F)cc3)[C@H]2C1`, the inhibition was 54.3% (active). Molecule `O=C(O)[C@H]1[C@H](CO)[C@H]2Cn3c(ccc(-c4ccncc4)c3=O)[C@@H]1N2S(=O)(=O)c1ccccc1F` has an inhibition of -4.67%. With `COc1ccccc1CN1[C@H](CO)[C@H](c2ccccc2)C12CN(C(=O)Cc1ccccc1)C2` the inhibition was -16.1%. `O=C(Cc1ccncc1)N1CCCCN2[C@H](CO)[C@@H](c3ccc(C#Cc4ccccc4F)cc3)[C@@H]2C1` showed an inhibition of 39.4%. In the case of `O=C(Cc1ccncc1)N1CCCCN2[C@@H](CO)[C@@H](c3ccc(C#Cc4ccccc4F)cc3)[C@@H]2C1`, the inhibition is reported as 27.9%. `O=C([C@H]1N[C@H]2c3cccc(=O)n3C[C@H]2[C@@H]1CO)N1CCCCC1` showed an inhibition of -21.1%.
